In the library only some 2.9% were active in any assay of this set; here they are far more common.
ZTA DNA inh: blocks Epstein-Barr virus ZTA, an EBNA-1 counter-screen; ZTA-DNA binding, fluorescence polarization; 320,000 tested, 0.15% active; inhibition, % at 11 µM; in the data active means inhibition above about 33%
PAFAH2 inh: PAFAH2 enzyme inhibitors, primary screen, biochemical, fluorescence polarization, human | 340,000 tested, 0.99% active | AID 492956, 2010 | recombinant PAFAH2, FP-rhodamine activity probe | Platelet-activating factor acetylhydrolase 2, cytoplasmic (Homo sapiens), Q99487 | inhibition, % at 3.39 µM;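 active means inhibition above the mean over all tested compounds plus 3 SD, cut at about 30% in these data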;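 further: inhibitors block probe labeling of enzyme so polarization drops; 0% = enzyme with DMSO and 100% = wells lacking PAFAH2 protein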
PAFAH1B2 inh: PAFAH1B2 enzyme inhibitors, primary screen, biochemical, fluorescence polarization, human; 340,000 tested, 1.2% active; AID 492953, 2010; recombinant PAFAH1B2, FP-rhodamine activity probe; inhibition, % at 3.39 µM; Platelet-activating factor acetylhydrolase IB subunit alpha2 (Homo sapiens), P68402;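 active means inhibition above the mean of all tested compounds plus 3 SD, cut at about 24% in these data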;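 further: 0% = enzyme with DMSO and 100% = wells lacking PAFAH1B2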
Target sequence (P68402 whole entry, looked up): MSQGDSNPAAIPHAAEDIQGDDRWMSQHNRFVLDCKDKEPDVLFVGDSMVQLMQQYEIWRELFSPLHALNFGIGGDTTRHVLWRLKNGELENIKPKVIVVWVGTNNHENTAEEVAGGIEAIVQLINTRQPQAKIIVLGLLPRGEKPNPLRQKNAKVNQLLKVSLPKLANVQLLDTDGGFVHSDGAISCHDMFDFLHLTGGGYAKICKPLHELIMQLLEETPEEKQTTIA
pPAFAH inh: pPAFAH enzyme inhibitors, primary screen, biochemical, fluorescence polarization, human; recombinant pPAFAH, FP-rhodamine probe fluorescence polarization; inhibition, % at 3.39 µM; AID 463082, 2010; 330,000 tested, 1.5% active;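 active means inhibition above the mean inhibition across the screen plus 3 SD, cut at about 25% in these data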;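 further: inhibitors block binding of the rhodamine activity-based probe so polarization drops; 0% = enzyme with DMSO and 100% = wells lacking pPAFAH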
Target sequence (Q13093 whole entry, looked up): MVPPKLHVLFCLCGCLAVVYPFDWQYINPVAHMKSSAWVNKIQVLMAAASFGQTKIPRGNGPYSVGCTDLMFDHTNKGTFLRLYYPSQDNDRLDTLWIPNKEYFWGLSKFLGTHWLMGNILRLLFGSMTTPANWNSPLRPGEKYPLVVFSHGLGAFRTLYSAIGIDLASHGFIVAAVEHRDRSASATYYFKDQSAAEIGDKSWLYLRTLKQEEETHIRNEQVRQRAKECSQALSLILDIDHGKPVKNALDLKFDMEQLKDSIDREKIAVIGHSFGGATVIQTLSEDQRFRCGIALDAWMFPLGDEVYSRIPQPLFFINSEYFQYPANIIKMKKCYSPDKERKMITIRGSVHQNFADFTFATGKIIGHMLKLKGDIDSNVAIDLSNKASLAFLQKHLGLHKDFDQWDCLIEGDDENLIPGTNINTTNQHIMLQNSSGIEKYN
EBNA-1 inhibitor: EBNA-1 DNA-binding inhibitors, primary screen, biochemical, fluorescence polarization. inhibition, % at 14.8 µM. 300,000 tested, 0.34% active; in the data active means inhibition above about 28%
PAFAH1B3 inh: PAFAH1B3 enzyme inhibitors, primary screen, biochemical, fluorescence polarization, human. inhibition, % at 3.39 µM. Platelet-activating factor acetylhydrolase IB subunit alpha1 (Homo sapiens), Q15102. 340,000 tested, 0.28% active. AID 492972, 2010. recombinant PAFAH1B3, FP-rhodamine probe;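 active means inhibition above the screen-wide average of all tested compounds plus 3 SD, cut at about 25% in these data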;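 further: 0% = enzyme with DMSO only and 100% = wells lacking PAFAH1B3 protein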
PAFAH2 confirm: PAFAH2 enzyme inhibitors, confirmation, biochemical, fluorescence polarization, human; shares compounds with PAFAH2 inh; recombinant PAFAH2, FP-rhodamine activity probe; inhibition, % at 3.39 µM; 2,300 tested, 65% active; AID 493030, 2011;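 active means mean inhibition over three repeats above a set limit taken from the earlier primary screen, cut at about 30% in these data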;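 further: inhibitor blocks binding of rhodamine activity probe so polarization falls; 0% = enzyme with DMSO and 100% = wells lacking PAFAH2 protein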
* hit, by the source's call; x = no result shown.

SMILES | ZTA DNA inh | PAFAH2 inh | PAFAH1B2 inh | pPAFAH inh | EBNA-1 inhibitor | PAFAH1B3 inh | PAFAH2 confirm
CCOc1ncccc1C(=O)OCC(=O)c1ccc(F)cc1 | -19 | 20 | 7 | 11 | 10 | -1 | x
CC(C)Oc1ccc(C(=O)NCCCNC(=O)c2ccccn2)cc1 | -2 | -6 | 5 | 2 | -11 | 8 | x
Clc1ccc(OCc2noc(-c3ccsc3)n2)c(Cl)c1 | 0 | 0 | 7 | 13 | 8 | 3 | x
Oc1ccccc1/C=N/NC(=S)NC1CC2CCC1C2 (centres undefined) | -3 | 60* | 11 | 12 | -8 | 6 | 28
Cc1ccc(S(=O)(=O)Nc2cc(C(=O)O)ccc2N2CCCCC2)cc1 | 1 | 3 | 9 | 12 | -3 | -3 | x
Cc1ccc(CSc2nnc(SCC(=O)N/N=C/c3c[nH]c4ccccc34)s2)cc1 | x | 30* | 4 | x | x | 2 | 31*
Cc1ccc(C(=O)O/N=C(\N)Cc2cccc3ccccc23)cc1 | -4 | 67* | -2 | 10 | -12 | -5 | 74*
CCCCC(=O)NC(=O)NC(c1ccccc1)c1ccccc1 | 9 | 5 | 5 | 5 | -8 | 0 | x
CCN(CC)c1ccc(C=Nc2ccc(C)cc2C)c(O)c1 | 16 | 2 | 0 | 3 | 9 | 4 | x
Cc1ccc2nsnc2c1NC(=O)c1ccc([N+](=O)[O-])o1 | 13 | 3 | -2 | 6 | -3 | 5 | x
COc1ccc(CCNC(=O)COC(=O)/C=C/c2cc(OC)ccc2OC)cc1 | x | 32* | 9 | 3 | x | 2 | 16
COc1ccc(C(=O)OCC(=O)NC(C)CCc2ccccc2)c(OC)c1 (centres undefined) | -5 | 49* | 12 | 2 | -5 | 12 | 22
CCCOc1ccccc1/C=C(\C#N)C(=O)Nc1cccnc1 | 10 | 40* | 7 | -1 | 10 | 0 | 29
COc1ccc(-n2c(SCC(N)=O)nnc2-c2ccc(NS(=O)(=O)c3ccc(C)cc3)cc2)cc1 | -3 | -8 | 7 | 10 | 7 | 0 | x
CCOc1ccc(CCNC(=O)CN2C(=O)CCSc3ccccc32)cc1OCC | -7 | -6 | 1 | -3 | -8 | 4 | x
COc1ccc(-n2nc(N)c3c(=O)oc(N(C)C)nc32)cc1 | -8 | 54* | 2 | 18 | -2 | 1 | 45*
N#CC1=C(N)Oc2n[nH]c(-c3cccs3)c2C1c1ccncc1 (centres undefined) | 10 | 3 | 4 | 4 | 5 | 13 | x
CCC(=O)Nc1ccc(C(=O)n2ccc(C)n2)cc1 | 10 | 59* | 5 | -9 | -5 | 9 | 61*
Cc1ccc2c(c1)-n1c(nc3ccccc3c1=O)C(Cc1ccccc1)NC2=O (centres undefined) | x | x | x | 2 | x | x | x
Cc1cc(Br)c(NC(=O)COC(=O)C2CCCCC2)c(Br)c1 | x | 33* | -1 | 7 | x | -3 | 32*
O=C(Nc1ccc(N2CCOCC2)cc1)c1ccc2nc(-c3ccco3)c(-c3ccco3)nc2c1 | 1 | 0 | 0 | 16 | -14 | -2 | x
Cc1cc(=O)oc2c3c(cc(OCC(=O)NCCC(=O)O)c12)OC(C)(C)CC3 | x | -2 | -2 | x | x | 0 | x
O=C(OCCN=C1NS(=O)(=O)c2ccccc21)c1cccs1 | 20 | 38* | 5 | 4 | 5 | 10 | 11
CC(CCc1ccccc1)NC(=O)COC(=O)c1cccn1C (centres undefined) | -3 | 21 | 3 | 6 | x | 3 | x
O=C(NC1CCCCC1)C(c1ccncc1)N(CC1CCCO1)C(=O)C(F)(F)F (centres undefined) | 5 | 41* | 2 | -2 | -11 | 2 | 19
SMILES | ZTA DNA inh | PAFAH2 inh | PAFAH1B2 inh | pPAFAH inh | EBNA-1 inhibitor | PAFAH1B3 inh | PAFAH2 confirm
NS(=O)(=O)c1cccc(NC(=O)COC(=O)CC2CC3CCC2C3)c1 (centres undefined) | 2 | 35* | 21 | 2 | -2 | 5 | 19
Cc1ccc(C(=O)Nc2ccccc2C(=O)Nc2ccccn2)cc1Cl | -5 | -3 | 2 | -5 | -4 | 5 | x
COC(=O)c1c(NC(=O)c2cccc(S(=O)(=O)N3CCN(C)CC3)c2)sc(C)c1C | 8 | 30* | 1 | 5 | 4 | -2 | 16
Cc1ccc([N+](=O)[O-])c(NC(=O)COC(=O)C2CC3CCCC(C2)C3=O)c1C (centres undefined) | 0 | 34* | 2 | 0 | 1 | 8 | 32*
S=c1[nH]c2ccccc2o1 | 9 | 6 | -2 | 4 | 6 | 1 | x
O=C(COC(=O)c1ccc(Br)cc1)NC1CCCC1 | 0 | 67* | -1 | 18 | 4 | 4 | 69*
CC1(C)CC(=NOC(=O)c2ccccc2)CC(C)(C)N1O | -3 | 33* | 6 | 3 | -4 | 8 | 32*
CC(=O)N1CCN(Cc2nc3cc(NC(=O)c4cccc(Br)c4)ccc3n2C)CC1 | -4 | 9 | 4 | 5 | 0 | 9 | x
COc1cc2cc3c(N)c(C(=O)NCc4ccco4)sc3nc2cc1OC | -4 | 0 | -2 | 24 | 6 | 9 | x
CC(NC(=O)COC(=O)/C=C/c1ccc(Cl)cc1)c1ccccc1 (centres undefined) | 9 | 31* | 9 | 3 | -8 | 7 | 21
CCN(CC)C(=O)Cn1c(=O)c2ccccc2n2c(=S)sc(-c3cccc(C)c3)c12 | -20 | -3 | -2 | 3 | -10 | 2 | x
N#Cc1ccc(CSc2nc(N)cc(=O)[nH]2)cc1 | 12 | 0 | 19 | 4 | -1 | 6 | x
COc1ccccc1/C=C/C(=O)OCC(=O)N1CCc2ccccc21 | -7 | 77* | 2 | 1 | x | 5 | 71*
Cc1ccc(NS(=O)(=O)c2cc(Br)cnc2N)c(Cl)c1 | -11 | 4 | 1 | -6 | -2 | 11 | x
CCOc1ccc(-c2nnc(-c3ccccc3)o2)cc1 | -8 | -4 | -4 | -6 | 14 | -5 | x
CCOC(=O)c1c(N2C(=O)CC(Sc3ccccc3C(=O)O)C2=O)sc2c1CCCC2 (centres undefined) | 5 | 13 | 3 | 12 | -9 | 0 | x
COc1ccc(C(=O)O/N=C2\C(=O)N(C)c3ccccc32)cc1 | 15 | 7 | 1 | -8 | -5 | -5 | x
COc1cccc(/C=C/C(=O)OCC(=O)NCCC2=CCCCC2)c1OC | x | 66* | -1 | 14 | x | -1 | 55*
